Reference: the supplement of paper PMC12024424
Structures can show the parent of a compound that is named as a salt.

System: Staphylococcus aureus Sa2 (MRSA, cystic fibrosis isolate)
Assay: growth reduction vs untreated control (viable cell count); higher = stronger antibacterial activity; extreme values may be limits of the assay
Settings: 0.1 mM; 24 h
Protocol: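 Single-dose screen of the MedChem Express Drug Repurposing Library (0.1 mM, 1% DMSO) against planktonic MRSA S. aureus Sa2 (CF isolate) in TSB in 96-well plates, 37 °C aerobic, 24 h. Assays were run in triplicate and repeated twice.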

Compound | growth reduction [%]
CCC(c1ccccc1)c1c(O)c2ccccc2oc1=O (configuration not stated) [Phenprocoumon] | 95
CCN(CC)CCN(Cc1ccc(-c2ccc(C(F)(F)F)cc2)cc1)C(=O)Cn1c(SCc2ccc(F)cc2)nc(=O)c2c1CCC2 [Darapladib] | 100
NC(=O)N1c2ccccc2C[C@H](O)c2ccccc21 [Eslicarbazepine] | 94
N#Cc1ccc(Oc2ccc3c(c2)COB3O)cc1 [Crisaborole] | 100
Cc1cc(C2CCCCC2)n(O)c(=O)c1 [Ciclopirox] | 100
O=c1oc2ccccc2c(O)c1Cc1c(O)c2ccccc2oc1=O [Dicoumarol] | 100
CC1(C)S[C@@H]2[C@H](NC(=O)[C@H](N)c3ccccc3)C(=O)N2[C@H]1C(=O)OCOC(=O)[C@@H]1N2C(=O)C[C@H]2S(=O)(=O)C1(C)C [Sultamicillin (tosylate)] | 100
Clc1ccc(CSC(Cn2ccnc2)c2ccc(Cl)cc2Cl)cc1 (configuration not stated) [Sulconazole (nitrate)] | 100
Cc1cc(C)cc([C@@H]2CCCN2Cc2ccc(Oc3ccc(C(N)=O)cc3F)cc2)c1 [Aticaprant] | 100
Cc1cc2c(F)c(Oc3ncnn4cc(OC[C@@H](C)OC(=O)[C@H](C)N)c(C)c34)ccc2[nH]1 [Brivanib (alaninate)] | 100
CC(C)(O)c1ccccc1CC[C@@H](SCC1(CC(=O)O)CC1)c1cccc(/C=C/c2ccc3ccc(Cl)cc3n2)c1 [Montelukast (sodium)] | 100
Cc1noc(-c2ccc(-c3ccc(C4(C(=O)O)CC4)cc3)cc2)c1NC(=O)O[C@H](C)c1ccccc1 | 100
C=CCNc1c(O)cc2c(O)c1C[C@@H](C)C[C@H](OC)[C@H](O)[C@@H](C)/C=C(\C)[C@H](OC(N)=O)[C@@H](OC)/C=C\C=C(/C)C(=O)N2 [Retaspimycin (Hydrochloride)] | 100
Cc1cccc(Nc2ccccc2C(=O)O)c1C [Mefenamic acid] | 100
CCCCCCCCCCCC1=C(O)C(=O)C=C(O)C1=O [Embelin] | 100
Nc1ccn([C@@H]2O[C@H](CO)[C@@H](O)C2(F)F)c(=O)n1 [Gemcitabine] | 100
O=C(O)CNC(=O)c1c(=O)cc(CCc2ccccc2)n2[nH]cnc12 [Enarodustat] | 92
CN(CCCCCCCCCCN(C)C(=O)Oc1cccc([N+](C)(C)C)c1)C(=O)Oc1cccc([N+](C)(C)C)c1 [Demecarium Bromide] | 98
O/N=c1\cc(-c2cc3sccc3cn2)oc2ccc(CCCN3CCOCC3)cc12 [Foliglurax (monohydrochloride)] | 100

Compound | growth reduction [%]
CCN(CC)CC#CCOC(=O)C(O)(c1ccccc1)C1CCCCC1 (configuration not stated) [Oxybutynin (chloride)] | 91
Cc1ccc(Cl)c(Nc2ccccc2C(=O)O)c1Cl [Meclofenamate (sodium)] | 99
Cn1ncc(Cl)c1-c1cc(C(=O)N[C@H](CN)Cc2cccc(F)c2)sc1Cl [Afuresertib] | 100
Nc1ccc2cc3ccc(N)cc3nc2c1 [Proflavine (hemisulfate)] | 100
CN(C)C(=O)/C=C/CNCCOc1ccc(/C(=C(/CC(F)(F)F)c2ccccc2)c2ccc3[nH]nc(F)c3c2)cn1 | 100
CS(=O)(=O)c1ccc([C@@H](O)[C@@H](CF)NC(=O)C(Cl)Cl)cc1 [Florfenicol] | 100
COC(=O)/C=C/C(=O)OCCN1C(=O)CCC1=O [Diroximel fumarate] | 100
CNC(=O)c1cc(Oc2ccc(NC(=O)Nc3ccc(Cl)c(C(F)(F)F)c3)c(F)c2)ccn1 [Regorafenib (Hydrochloride)] | 100
Cc1ccc(C(=O)c2cc(O)c(O)c([N+](=O)[O-])c2)cc1 [Tolcapone] | 100
CCN(CC)CCOc1ccc(/C(=C(/Cl)c2ccccc2)c2ccccc2)cc1 [Enclomiphene (citrate)] | 100
CN1CC[C@@H](NC(=O)Nc2ccc(C#N)cc2)C[C@@H]1c1nc2ccccc2[nH]1 [Glasdegib] | 98
OC(c1cc(C(F)(F)F)nc2c(C(F)(F)F)cccc12)C1CCCCN1 (configuration not stated) [Mefloquine (hydrochloride)] | 100
Cc1ccc(C(=O)Nc2ccc(CN3CCN(C)CC3)c(C(F)(F)F)c2)cc1C#Cc1cnc2cccnn12 [Ponatinib] | 95
CO[C@H](C(=O)[C@@H](O)[C@@H](C)O)[C@@H]1Cc2cc3cc(O[C@H]4C[C@@H](O[C@H]5C[C@@H](O)[C@H](O)[C@@H](C)O5)[C@H](O)[C@@H](C)O4)c(C)c(O)c3c(O)c2C(=O)[C@H]1O[C@H]1C[C@@H](O[C@H]2C[C@@H](O[C@H]3C[C@](C)(O)[C@H](O)[C@@H](C)O3)[C@@H](O)[C@@H](C)O2)[C@H](O)[C@@H](C)O1 [Plicamycin] | 100
Clc1ccc(CCC(Cn2ccnc2)Sc2c(Cl)cccc2Cl)cc1 (configuration not stated) [Butoconazole (nitrate)] | 100
COc1ccc(CN2CCN(C(c3ccc(F)cc3)c3ccc(F)cc3)CC2)c(OC)c1OC [Lomerizine dihydrochloride] | 98
Nc1ccc(S(=O)(=O)Nc2cnc3c(Cl)cccc3n2)cc1 [Chloroquinoxaline sulfonamide] | 99
O=C(O)c1ccccc1Nc1cccc(C(F)(F)F)c1 [Flufenamic acid] | 98
